Source: PubChem
This is a sample that favours compounds with a hit; in the whole collection about 11% have one here.
ALOX12 inhib: blocks human 12-lipoxygenase activity. purified 12-hLO, xylenol orange hydroperoxide absorbance. Potency, µM (titrated, usually from 57.1 µM), without a hit: at the top dose activity change, negative = inhibition, usual class: inhibitors. 0.12% of 150,000 active. AID 1452; active = well fitted curve in the direction sought with a large enough effect; inconclusive = small, poorly fitted or top-dose-only effect, or another doubt; inactive = no such curve, though single readings can be large; an effect the other way counts as inactive or inconclusive; note: potency is the fitted concentration of half-maximal effect; nearly all actives have a fitted effect of over 55% in size
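Purified human 12hLO (150 nM final) was preincubated with compounds for 15 min at room temperature in 25 mM Hepes pH 7.0, 0.01% Triton X-100, then reacted with 40 uM arachidonic acid for 30 min. Hydroperoxide was detected with ferrous iron/xylenol orange.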
PNC assembly inh: blocks assembly of the perinucleolar compartment; PC3M PTB-GFP, PNC prevalence imaging, 16 h; hits give low values; activity change (PNC), negative = inhibition, % at 10 µM; 3.1% of 140,000 active; AID 2417;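 active = readout at or below -70, meaning at least 70% loss of cells showing the perinucleolar compartment, a nuclear body marking cancer cells; inconclusive = readout between -30 and a set limit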;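 note: plate controls were DMSO wells for no effect and camptothecin positive control wells for full effect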
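PC3M cells stably expressing PTB-GFP, 750–1000 cells/well, treated 16 h at 37 °C with compound (23 nl of library stock), in duplicate. After paraformaldehyde fixation and Hoechst stain, imaged at 20x; PNC prevalence scored by image analysis.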
IMPase inh: membrane-permeable compound that blocks inositol monophosphatase. P97697. CHO-M1 cells, IP1 accumulation, HTRF TR-FRET ratio. inhibition (IP1 accumulation), % at 46.1 µM. 120,000 tested, under 10 active. AID 901; active = well fitted curve in the direction sought with a large enough effect in the signal ratio, not every such curve was filed as active; inconclusive = small, poorly fitted or top-dose-only effect, or a change in a side signal; inactive = no such curve, though single readings can be large or run the other way; the % refers to the signal ratio;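 note: cells stimulated with carbachol in lithium chloride buffer; plate controls were DMSO basal wells for no effect and reference inhibitor wells for full effect; higher means more IMPase inhibition seen as more IP1 and lower FRET ratio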
Target sequence (P97697 whole entry, looked up): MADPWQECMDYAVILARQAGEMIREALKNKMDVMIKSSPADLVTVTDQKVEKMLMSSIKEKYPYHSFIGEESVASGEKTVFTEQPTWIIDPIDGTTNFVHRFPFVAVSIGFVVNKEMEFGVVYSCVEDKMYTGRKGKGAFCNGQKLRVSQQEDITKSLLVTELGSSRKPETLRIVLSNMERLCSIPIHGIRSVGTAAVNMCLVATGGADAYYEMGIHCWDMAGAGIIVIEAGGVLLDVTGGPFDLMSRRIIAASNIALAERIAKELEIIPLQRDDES
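In this qHTS, compounds (final up to 46 uM) act on CHO-M1 cells that are then activated through the M1 receptor with carbachol, in pH 7.4 buffer containing 50 mM LiCl, for 30 min. IP1 accumulation is quantified by the IP-One immunoassay.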
HPGD inh: inhibitors of human 15-hydroxyprostaglandin dehydrogenase (HPGD). P15428. purified HPGD, NADH fluorescence kinetic, PGE2 substrate. Potency, µM, inactives show top-dose activity change, negative = inhibition, most hits filed as inhibitors. 4.3% of 150,000 active. AID 894; note: potency is the fitted concentration of half-maximal effect
Target sequence (P15428 whole entry, looked up): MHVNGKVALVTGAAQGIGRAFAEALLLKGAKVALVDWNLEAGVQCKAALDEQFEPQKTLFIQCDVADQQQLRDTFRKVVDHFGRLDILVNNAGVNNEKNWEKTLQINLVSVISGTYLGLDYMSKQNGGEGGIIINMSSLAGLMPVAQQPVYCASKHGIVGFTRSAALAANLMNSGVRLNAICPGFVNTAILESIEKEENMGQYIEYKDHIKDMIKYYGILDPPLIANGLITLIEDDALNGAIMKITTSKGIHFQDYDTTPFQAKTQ
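NADH formation kinetics: reaction with 30 uM PGE2 and 1 mM NAD+ (final), 20 nM enzyme, Tris-HCl pH 8 with Tween 20, after 15 min compound preincubation at room temperature. Fluorescence change, last versus first of five reads.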
IMPase Li cell: cell-permeable IMPase inhibitors with lithium potentiation; CHO-M1 cells, IP1 TR-FRET (IP-One), carbachol + lithium; Potency, µM (doses to about 59.4 µM), without a hit: top-dose activity, negative = IMPase inhibition, usual class: inhibitors; 0.35% of 210,000 active; AID 1457; active = well fitted curve in the direction sought with a large enough effect; inconclusive = small, poorly fitted or top-dose-only effect, or another doubt; inactive = no such curve, though single readings can be large; an effect the other way counts as inactive or inconclusive;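 note: IP1 builds up when IMPase is blocked and the TR-FRET signal falls; potency is the fitted concentration of half-maximal effect; plate controls were basal vehicle for no effect and high inhibitor control for full effect; nearly all actives have a fitted effect of over 50% in size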
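Readout is a homogeneous TR-FRET IP1 immunoassay (Ex 320, Em 665 and 620), where raised cytosolic IP1 lowers signal. Cells were CHO-M1 treated 30 min at 37C with test compounds plus a little lithium; AC50 values came from Hill-equation fitting.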
ALDH1A1 block: inhibitors of human aldehyde dehydrogenase 1A1; 7.3% of 220,000 active; P00352; Purified ALDH1A1, NADH fluorescence, propionaldehyde substrate; Potency, µM (top dose mostly 75.3 µM), without a hit: at the highest dose activity, negative = inhibition, usual class: inhibitors;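 note: potency is the fitted concentration of half-maximal effect; plate controls were no enzyme wells and a reference inhibitor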
The depositor's hits bear a star; ? = inconclusive; . = not tested or not shown; ! = not confirmed by another sample; [ ] = dose if it differs, or a comment. Unless noted, calls come from the whole dose curve; as a rule, active = well fitted inhibition curve with a large enough effect (not every such curve was filed as active); inconclusive = small, poorly fitted or top-dose-only effect, or another doubt; inactive = no such curve, though single readings can be large or run the other way. Unless noted, % is set by controls: 0 for no effect and ±100 for the full control effect.

SMILES	ALOX12 inhib	PNC assembly inh	IMPase inh	HPGD inh	IMPase Li cell	ALDH1A1 block
O=CC1=C(N2CCOCC2)/C(=C\c2ccccc2)CC1	.	.	.	.	-3%	3.5µM*
O=C(OCC(=O)c1ccc([N+](=O)[O-])cc1)/C(=C\c1ccc(Cl)cc1)NC(=O)c1ccccc1	-6%	18	9	-5%	-4%[38.3 µM]	13µM*
c1cc2c(cc1[C@H]1OC[C@@H]3[C@H]1CO[C@H]3c1ccc3c(c1)OCO3)OCO2	-2%	.	-2	-21%	21%	-1%
Nn1c(Cc2cccc3ccccc23)n[nH]c1=S	.	.	.	.	2%	22µM*
O=C1Nc2ccccc2Sc2ccccc21	.	.	.	.	3%	-4%
CN=C=O	0%	.	.	-11%	-2%	-1%
[O-][Br+2]([O-])O	-2%	.	.	-8%	4%	?
COc1ccc([N+](=O)[O-])cc1CSc1ccccn1	.	.	.	.	11%	?
C=CCN1CC[C@@]23CCCC[C@@H]2[C@@H]1Cc1ccc(O)cc13	-5%	.	0	.	.	.
Cc1cc(NC(=O)CCl)on1	.	.	.	.	-6%	3.5µM*
O=C(c1ccc(CNS(=O)(=O)c2ccccc2)cc1)N1CCC2(CC1)OCCO2	-3%	5	0	?	-23%[38.3 µM]	8.9µM*
Fc1ccc2c(c1)nnn2C1CCN(Cc2c(Cl)cccc2Cl)CC1	3%	?	-1	-2%	6%	7%
O=C1NO[C@@H]2CN[C@@H](C(=O)O)[C@H]12	-1%	.	.	-10%	-16%	6%
CC[C@@H]1/C=C/C=C/C[C@H](C)[C@@H](O)[C@](C)(O)C(=O)[C@H](C)[C@@H](O)[C@H](C)C(=O)[C@H](C)[C@@H](O)[C@H](C)/C=C/C(=O)O[C@H]2[C@@H](C)[C@@H](CC1)O[C@@]1(CC[C@@H](C)[C@@H](C[C@H](C)O)O1)[C@@H]2C	.	.	.	.	7%	?
Cc1cc(Br)ccc1N1C(=O)CC(=O)NC1=O	?	-13	-3	-4%	-7%[38.3 µM]	-1%
Oc1cc2c(cc1O)[C@H]1c3ccccc3CN[C@H]1CC2	-10%	.	-1	8.9µM*	2%	?
NCCc1ccc(S(=O)(=O)O)cc1[N+](=O)[O-]	-1%[11.4 µM]	.	.	-5%	4%	0%[13.5 µM]
CC(C)C[C@H](NP(=O)(O)O[C@@H]1O[C@@H](C)[C@@H](O)[C@@H](O)[C@H]1O)C(=O)N[C@@H](Cc1c[nH]c2ccccc12)C(=O)O	2%	.	0	.	.	.
O=C1NC(=O)N(c2ccccc2)C(=O)/C1=C/c1ccc(Sc2ccccc2)o1	3%	-4	-6	-18%	31%[38.3 µM]	0%
C=CCn1c(O)c(C(C)=Nc2ccc(N(C)C)cc2)c(=O)[nH]c1=O	-7%	-91*	15	-7%	15%[38.3 µM]	-6%
COc1ccc(OCC#CCN2CCCCCC2)cc1	.	.	.	.	22%	22µM*
COc1ccc(C=C2C(=O)N(C)C(=O)N(C)C2=O)cc1CSc1ccccn1	-6%	-13	5	25µM*	14%[38.3 µM]	3.2µM*
O=P(NS(=O)(=O)c1ccc(Cl)cc1)(Oc1ccccc1)Oc1ccccc1	0%	-100*	-7	-14%	7%	-2%
CC(O)CCl (configuration not stated)	-1%	.	.	1%	7%	22%
NC1=NC([S][Hg][c]2ccc(N)cc2)c2ncn([C@@H]3O[C@H](CO)[C@@H](O)[C@@H]3O)c2N1 (some centres not stated)	.	.	.	0.05µM*	17%	0.1µM*
SMILES	ALOX12 inhib	PNC assembly inh	IMPase inh	HPGD inh	IMPase Li cell	ALDH1A1 block
COc1cc2c(cc1OC)[C@@]13CCN4C=C5CCO[C@H]6CC(=O)N2[C@@H]1[C@@H]6[C@H]5C[C@H]43	-2%[11.4 µM]	.	.	.	.	.
C=CCN1CC[C@]23c4c5ccc(O)c4O[C@@H]2C(=O)CC[C@@]3(O)[C@H]1C5	-5%	.	0	.	.	.
CCC(=NCc1cccnc1)c1c(O)n(Cc2ccccc2)c(=O)[nH]c1=O	-7%	39	8	16µM*	9%[38.3 µM]	?
Cc1cc(N2C(=O)C3CCCN3C2c2sccc2C)no1 (configuration not stated)	-8%	-1	-2	.	.	1.6µM*
CCCCCCCC(=O)Cl	-1%	.	.	-9%	6%	?
COC(=O)[C@@H]1C[C@H]2CC[C@H](O)C[C@H]2N1CC1CC1	-2%	.	.	-9%	-4%	9%
C[C@]12CC[C@H](O)C[C@@H]1CC[C@H]1[C@H]2CC[C@]2(C)[C@H](C(=O)CO)CC[C@@H]12	-4%	.	4	.	.	.
CN1C(=O)C(=Cc2ccc(N3CCCCCC3)cc2)C(=O)N(C)C1=O	.	.	.	.	.	0.11µM*
O=C(O)C[C@H]1OCC=C2CN3CC[C@@]45C6=CC(=O)C(=O)C([N+](=O)[O-])=C6N[C@H]4[C@H]1[C@H]2C[C@@H]35	-3%[11.4 µM]	.	.	-5%	4%	-6%[13.5 µM]
CC(C)n1c(=O)c(C=Nc2ccc(Cl)cc2)c(O)n(Cc2ccco2)c1=O	-1%	-16	.	?	6%	?
COc1ccc(C(CC(=O)N2CCC3(CC2)OCCO3)NS(=O)(=O)c2ccc(F)cc2)cc1 (configuration not stated)	-5%	19	3	-8%	8%[38.3 µM]	-5%
Oc1ccc(/C=N/NP(=S)(c2ccccc2)c2ccccc2)cc1O	?	8	3	-12%	25%[38.3 µM]	6%
CC(=O)C(Sc1ncnc2c1nnn2-c1ccc(F)cc1)C(=O)N(C)C (configuration not stated)	-9%	-12	4	11µM*	-10%[38.3 µM]	2.5µM*
Nc1nc(N)c(N=Nc2ccc([As](=O)(O)O)cc2)c(=O)[nH]1	5%[11.4 µM]	.	.	-1%	4%	2%[13.5 µM]
CN1C(=O)C(=Cc2ccccc2OCc2ccccc2Cl)C(=O)N(C)C1=O	-8%	?	6	16µM*	-2%	2.8µM*
